GLS inhibitor: blocks human kidney-isoform glutaminase activity; O94925; GLS enzymatic activity, qHTS titration; Potency, µM (titrated, usually from 45.5 µM), for the others: top-dose activity change, negative = inhibition, most hits filed as inhibitors; 410,000 tested, 0.21% active; also: potency is read from the fitted curve at half-maximal effect
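Human kidney-isoform GLS in 45 mM KH2PO4 pH 8.2, 0.02% Tween-20, with compound, started with 1mM L-Glutamine (added stock). Glutamate oxidase/HRP/Amplex red coupled fluorescence read at start and after 30 min at RT.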
PI4K2A block: inhibitors of human PI4K2A; Q9BTU6; AID 1346378; purified PI4K2A, ADP-Glo luminescence, 1 h; stronger effect = lower value; activity change, negative = inhibition, % at 76.9 µM; 420,000 tested, 0.13% active; in the data active = activity change below about -50%; inconclusive = mostly about -30% to -49%;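 also: -100% = wells without enzyme as full effect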
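ADP-Glo luminescence measured ADP generated by PI4K2A enzyme (4 ug/mL before mixing) with 1.2 mM PI substrate (pre-mix) and 300 microM ATP (pre-mix). Tris pH7.5 buffer with MgCl2, Triton X-100; 1 h reaction at ambient temperature.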
PLK1 PBD block: inhibitors of human PLK1 polo-box domain binding; P53350; AID 720504; 360,000 tested, 2.8% active; Plk1 PBD binding of FITC phosphopeptide, fluorescence polarization; Potency, µM, without a hit: max response, negative = inhibition, hits mostly inhibitors; also: potency is read from the fitted curve at half-maximal effect; series mostly up to about 57 µM; nearly all actives have a fitted effect of over 65% in size
VDR inhibitor: vitamin D3 receptor (human) inhibition | P11473 | VDR-SRC2-3 peptide fluorescence polarization, 2 h | Potency, µM, without a hit: max response, negative = inhibition, hits mostly inhibitors | 400,000 tested, 0.93% active; also: potency is read from the fitted curve at half-maximal effect
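After 23 nl compound addition and a short centrifugation, plates sat for 2 hours at ambient temperature; polarization of fluorescence then indicated loss of VDR binding to peptide SRC2-3.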
GCN5L2 inh: blocks human GCN5L2 histone acetyltransferase. GCN5L2 HAT assay, ThioGlo1 CoA-SH fluorescence. Q92830. 390,000 tested, 0.21% active. Potency, µM (titrated, usually from 58.9 µM), for the others: at the highest dose activity change, negative = inhibition, actives largely listed as inhibitors. AID 504327; also: potency is read from the fitted curve at half-maximal effect
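Fluorescence readout, Ex340nm/Em540nm: ThioGlo1 (50uM final) reacts with free CoA thiol released as 20nM GCN5L2 acetylates H3(1-25) peptide (75uM) using acetyl-CoA (70uM). Compound and enzyme sat 15 min beforehand; 20 min room-temperature reaction.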
Numbers without * were called inactive; ? = inconclusive; . = no result shown. An excerpt weighted towards active compounds, which were near 3.1% of everything screened. Unless noted, calls follow the shape of the dose curve; as a rule, active = well fitted curve in the direction sought with a large enough effect; inconclusive = small, poorly fitted or top-dose-only effect, or another doubt; inactive = no such curve, though single readings can be large; an effect the other way counts as inactive or inconclusive. Unless noted, % is scaled to controls: 0 for no effect and ±100 for the full control effect.

SMILES	GLS inhibitor	PI4K2A block	PLK1 PBD block	VDR inhibitor	GCN5L2 inh
O=C(Nc1nc2c(Br)cccc2s1)c1ccc2c(c1)OCCO2	.	-5	.	.	.
Cc1ccc2c(c1)C1CS(=O)(=O)N(Cc3ccc(F)cc3)CN1C2 (stereo unspecified)	.	-1	.	.	.
CCOC(=O)CSc1c(-c2ccccc2)c2cc(Cl)ccc2[nH]c1=O	3%	4	-28%	-17%	17%
CN(C)c1ccc(/C=C/c2c([N+](=O)[O-])c(=O)n(C)c(=O)n2C)cc1	14%	-5	-6%	-4%	-1%
O=C(O)c1ccccc1-c1noc(-c2ccccc2F)n1	.	-11	.	.	-5%
CC(C)CN1CCC(=O)N([C@H](CSc2ccccc2)Cc2ccccc2)CC1	18%	-9	21µM*	?	2%
Cc1[nH]c2ccccc2c1/C=N/NC(=O)CCC(=O)NCc1ccccc1	?	4	12µM*	-21%	-6%
CC(C)CNC(=O)c1ccc(C2SCC(=O)N2Cc2ccccc2)cc1 (stereo unspecified)	-21%	-2	24µM*	79µM*	2%
CCN(CC)S(=O)(=O)c1ccc(O)c(NC(=O)COc2ccc(S(=O)(=O)N3CCOCC3)cc2)c1	7%	-5	24µM*	?	.
COc1ccc(S[C@]2(C(=O)NCC(C)C)CC(=O)N[C@@H]2c2ccc(OC)cc2)cc1	.	2	.	.	.
CCCCSc1n[nH]c(=S)c2nc[nH]c12	?	-5	?	?	.
CCC(=O)N1CCc2cc(Br)c(S(=O)(=O)NCc3ccccc3OC)cc21	.	-2	.	.	.
CCOC(=O)Cc1cnc(NC(=O)CSc2nc(N)cc(=O)[nH]2)s1	4%	0	17µM*	?	4%
Oc1ccc2ccccc2c1SSc1c(O)ccc2ccccc12	.	-11	.	10µM*	?
CCN(CC)C(=O)CC[C@H]1CC[C@]2(CCCN(C(=O)C(C)(C)C)C2)O1	.	-1	.	.	.
Cc1ccc(C(C)(C)NC(=O)C2CCC(=O)N(CC3CCCCC3)C2)cc1 (stereo unspecified)	-1%	3	27µM*	-25%	-6%
O=C(CSc1nnc(-c2ccco2)n1Cc1ccccc1)c1ccccc1	5%	-3	-14%	-21%	-1%
CC(C)n1c(N2CCCC2)nc2c1c(=O)[nH]c(=O)n2C	-33%	4	-3%	-4%	-3%
N#CC1=C(S)N(c2ccccc2)C(c2ccc(-c3cc(Cl)ccc3Cl)o2)NC1=O (stereo unspecified)	-9%	2	?	79µM*	?
Cc1ccc(/C=C2/C(=O)ON=C2c2ccccc2)o1	?	-19	0.67µM*	23%	?
Cc1nnc(C)n1N=Cc1ccc(Cl)c([N+](=O)[O-])c1	.	3	.	.	.
S=c1[nH]nc(-c2cc(-c3ccccc3)n[nH]2)n1N=Cc1c[nH]c2ccccc12	.	-3	.	.	.
Cc1ccc(OCCCC(=O)N2CCOCC2)cc1	?	-8	12µM*	-3%	-4%
CCOC(=O)c1c(NC(=O)C2CCCO2)sc(C(=O)OC(C)(C)C)c1C (stereo unspecified)	-16%	-13	6µM*	?	2%
Brc1ccc(NC2=Nc3ccccc3CC2)cc1	?	-9	12µM*	?	2%
O=C1Nc2ccccc2C(=O)N2CCC[C@@H]12	.	.	.	-1%	.
Cc1nc(SCc2cccc(C(=O)O)c2)nc2c1CCCC2	17%	-1	27µM*	-5%	4%
COc1ccc(N(CC(=O)N2CCOCC2)S(C)(=O)=O)c(OC)c1	-21%	-1	21µM*	?	4%
Oc1c(C(c2ccccc2)N2CCCCC2)ccc2ccccc12 (stereo unspecified)	12%	5	3µM*	.	.
N#CC1=C(S)N(c2ccccc2)C2(CCCCC2)NC1=O	0%	-3	-2%	35µM*	-10%

Screens from PubChem.
